Data taken from ChEMBL document CHEMBL4513146, “CO-ADD screening of Karazin Kharkiv National University (Ukraine) compounds”.
Entries with a potency or affinity are not part of this list.

Assays:
Klebsiella pneumoniae = settings: Concentration 32 ug.mL-1;; ASSAY_TEST Inhibition of Bacterial Growth; detection method Absorption (OD600); MEDIA CAMHB; plate type 384well; NBS; CORNING #3640; time 18 hr
Candida albicans = settings: Concentration 32 ug.mL-1; ASSAY_TEST Inhibition of Fungal Growth; detection method Absorption (OD530)
Cryptococcus neoformans = settings: Concentration 32 ug.mL-1; ASSAY_TEST Inhibition of Fungal Growth; detection method Resazurin; Absorption (OD600-OD570); plate type 384well; NBS; CORNING #3640

Row | Compound | Inhibition (Klebsiella pneumoniae) [%] | Inhibition (Candida albicans) [%] | Inhibition (Cryptococcus neoformans) [%]
1 | O=C(Cn1nc2c(Sc3ccccc3)nccn2c1=O)Nc1cc(F)ccc1F | -2.16 | 0.26 | -12.37
2 | O=S(=O)(c1ccc2nncn2c1)N(Cc1ccccc1)c1ccc(F)c(F)c1 | 5.23 | 3.55 | -6.45
3 | CC(C)CCn1c(=O)c2ccccc2n2c(=O)n(CC#N)nc12 | 17.73 | 2.65 | -29.58
4 | COc1ccccc1NC(=O)Cn1nc2n(CCCOC(C)C)c(=O)c3ccccc3n2c1=O | 12.77 | 2.2 | -35.55
5 | CCOC(=O)c1ccc(NC(=O)Cn2nc3ccc(Sc4cccc(F)c4)nn3c2=O)cc1 | 10.14 | 3.42 | -9.72
6 | CSc1cccc(NC(=O)Cn2c(=O)c3nnc(C)n3c3ccccc32)c1 | 4.53 | 4.76 | -2.25
7 | COc1ccc(NC(=O)Cn2c(=O)c3nnc(C(C)C)n3c3ccccc32)cc1 | 10.47 | 4.15 | -13.18
8 | COc1ccc(-c2cc3c4nnc(SCC(=O)NCc5ccccc5Cl)n4ccn3n2)cc1 | 6.77 | 1.79 | -22.52
9 | COc1ccc(NC(=O)CSc2nnc3c(=O)n(-c4ccccc4OC)ccn23)cc1Cl | 12.69 | 3.75 | -12.03
10 | CCc1ccc(N(Cc2ccccc2Cl)S(=O)(=O)c2cccn3c(C)nnc23)cc1 | 4.84 | 5.69 | -4.25
11 | Cc1ccc(CNC(=O)CSc2nnc3c4cc(-c5ccc(C)cc5)nn4ccn23)cc1 | 11.71 | -0.39 | -36.09
12 | COc1cc(OC)c(NC(=O)Cn2nc3c(Oc4cccc(C)c4C)nccn3c2=O)cc1Cl | 8.97 | 0.16 | -9.4
13 | Cc1ccc(-n2ccn3c(=O)n(Cc4ccccc4Cl)nc3c2=O)cc1C | 4.31 | 3.38 | -10.75
14 | COc1cccc(-n2ccn3c(SCC(=O)c4c(C)[nH]c5ccccc45)nnc3c2=O)c1 | 9.67 | 3.81 | -9.48
15 | CC(C)NC(=O)CCn1c(=O)c2cc(Cl)ccc2n2c(=O)n(CC#N)nc12 | 4.55 | 6.33 | -24.01
16 | COc1ccccc1-n1ccn2c(SCC(=O)Nc3ccc(C)cc3C)nnc2c1=O | 11.64 | 2.45 | -10.8
17 | COc1ccccc1-n1ccn2c(SCC(=O)Nc3ccc4c(c3)OCCO4)nnc2c1=O | 16.4 | 6.52 | -7.16
18 | CCCCc1ccc(NC(=O)CSc2nc3ccccc3n3c(CC)nnc23)cc1 | 13.43 | 1.28 | -16.72
19 | COc1ccc(C(=O)CSc2nnc3c(=O)n(-c4ccc(F)c(F)c4)ccn23)cc1OC | 11.04 | 3.34 | -3.67
20 | O=C(CSc1nnc2c(=O)n(-c3ccc(Br)cc3)ccn12)Nc1ccc(F)cc1 | 8.05 | 10.99 | -11.61
21 | Cc1ccc(-c2ccc3nnc(CCC(=O)NCc4cccc(Br)c4)n3n2)cc1C | -2.24 | 4.88 | -4.39
22 | Cc1cccc(N(C)C(=O)Cn2nc3cc(C)nc(Nc4ccc(F)c(C)c4)n3c2=O)c1 | 4.58 | 2.18 | -4.41
23 | Cc1cccc(NC(=O)Cn2nc3ccc(-c4ccccc4)nn3c2=O)c1 | 6.7 | 4.41 | -14.95
24 | CC(C)(C)OC(=O)CN(c1ccc2c(c1)OCCO2)S(=O)(=O)c1ccc2nncn2c1 | 11.52 | 1.39 | -8.21
25 | Cc1ccc(Sc2ccc3nn(CC(=O)Nc4cccc(Cl)c4)c(=O)n3n2)cc1 | -1.6 | 23.7 | -8.64

Row | Compound | Inhibition (Klebsiella pneumoniae) [%] | Inhibition (Candida albicans) [%] | Inhibition (Cryptococcus neoformans) [%]
26 | Cc1cccc(NC(=O)Cn2nc3c4cc(-c5ccc(Cl)cc5)nn4ccn3c2=O)c1 | 1.22 | 16.29 | -21.44
27 | CN(C)C(=O)CSc1nnc2c(=O)n(-c3ccc(F)cc3)ccn12 | 10.89 | 3.85 | -5.4
28 | CCOc1ccc(-n2ccn3c(SCC(=O)Nc4ccccc4C(F)(F)F)nnc3c2=O)cc1 | 17.14 | 2.4 | -14.22
29 | CCCCOc1ccc(-c2cc3c4nnc(SCC(=O)Nc5cc(F)ccc5C)n4ccn3n2)cc1 | -4.04 | 9.93 | -31.79
30 | O=C(Cn1nc2c(SC3CCCCC3)nccn2c1=O)NCc1ccc(F)cc1 | 9.17 | 0.24 | -16.51
31 | CCCN(C)c1nccn2c(=O)n(CC(=O)Nc3cccc(Cl)c3F)nc12 | 7.25 | 0.78 | -6.38
32 | O=C(CSc1nc2ccccc2n2cnnc12)Nc1cc(C(F)(F)F)ccc1Cl | 4.72 | 15.89 | -19.78
33 | COc1ccc(-c2cc3c4nnc(SCC(=O)Nc5cc(Cl)ccc5C)n4ccn3n2)cc1 | 0.68 | 28.62 | -34.55
34 | O=C(CSc1nnc2c(=O)n(-c3ccccc3)ccn12)NCc1ccc(Cl)cc1 | 5.95 | -0.29 | -12.48
35 | COc1ccc(-c2cc3c4nn(CC(=O)Nc5cc(C)cc(C)c5)c(=O)n4ccn3n2)cc1 | 9.4 | 2.5 | -4.71
36 | CSc1cccc(NC(=O)Cn2nc3c(Oc4cc(C)cc(C)c4)nccn3c2=O)c1 | 7.88 | 2.48 | -9.76
37 | Cc1ccc(NC(=O)Cn2nc3c(N4CCOCC4)nccn3c2=O)cc1F | 7.04 | 3.27 | -4.33
38 | CCC(C)NC(=O)CSc1nnc2c(=O)n(Cc3ccc(F)cc3)ccn12 (configuration not stated) | 6.96 | 1.05 | -22.53
39 | COc1ccc2[nH]cc(C(=O)CSc3nnc4c(=O)n(-c5ccc(C)c(C)c5)ccn34)c2c1 | 2.12 | 0.06 | -6.08
40 | CCOc1ccc(NC(=O)Cn2nc3ccc(SCc4ccc(Cl)cc4)nn3c2=O)cc1 | 7.43 | 15.3 | -13.71
41 | CCc1ccc(N(Cc2ccccc2)S(=O)(=O)c2cccn3cnnc23)cc1 | 1.9 | 2.34 | -3.81
42 | COc1cccc(CN(c2ccc(F)cc2)S(=O)(=O)c2cccn3cnnc23)c1 | -0.69 | -0.06 | -1.54
43 | CCc1nnc2c(S(=O)(=O)N(Cc3cc(F)cc(F)c3)c3ccc(F)cc3)cccn12 | -0.25 | 4.45 | -8.28
44 | CCOC(=O)c1ccccc1NC(=O)Cn1nc2c3cc(-c4ccc(Cl)cc4)nn3ccn2c1=O | 14.78 | 2.98 | -20.88
45 | CCc1ccc(N(Cc2ccccc2C)S(=O)(=O)c2cccn3c(C)nnc23)cc1 | 3.93 | 5.07 | -8.38
46 | Cc1ccc(NC(=O)Cn2nc3c4cc(-c5ccc(Cl)cc5)nn4ccn3c2=O)cc1C | 9.71 | 6.69 | -22.86
47 | Cc1cc(C)cc(Nc2nc(C)cc3nn(CC(=O)N(C)c4cccc(C)c4)c(=O)n23)c1 | 7.61 | 2.11 | -3.53
48 | COc1ccc(CNC(=O)Cn2nc3c(N4CCN(c5ccccc5)CC4)nccn3c2=O)cc1 | 14.33 | 4.36 | -9.25
49 | Cc1ccc(-n2ccn3c(=O)n(Cc4ccc(F)cc4)nc3c2=O)cc1C | 10.23 | 1.58 | -18.28
